Experimental data reported in PubChem BioAssay (NCI).
This is part of a sample that, as a whole, favours compounds with a hit. Of some 83,000 tested, about 20% had one in any assay.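 Negative percent growth values reflect cell death: -40 means 40% of the cells present at the start died, and -100 means all died.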 Activity calls are given as the source filed them. Rule for the calls: active = growth percent below 10; inactive = the rest.

The compounds below were run on HL-60(TB) leukemia (assay: NCI-60 one-dose screen, 48 h (100 = growth as untreated, 0 = no growth, -100 = all killed)). Details: 10 µM unless noted.

SMILES	growth
O=C(Nc1ccc(-n2ccc3c(NC(=O)c4ccccc4)ncnc32)cc1)Nc1ccc(Cl)c(Cl)c1	62.1% (inactive)
CCc1nnc(NC(=O)c2nnn(-c3ccccc3)c2-c2ccco2)s1	79.9% (inactive)
C[C@]12CC[C@H](O)CC1=CC[C@@H]1[C@@H]2CC[C@]2(C)C(c3cccnc3)=CC[C@@H]12	-25% (active)
c1cc(OCCN2CCCC2)ccc1CNc1ccc2nc(CCC3CCCCC3)[nH]c2c1	-4.69% (active)
O=C(Nc1ccccc1Cl)OCCN1CCOCC1	108% (inactive)
O=C(COc1ccc(/C=C2\Oc3ccccc3C2=O)cc1)c1ccc(Cl)cc1	94.5% (inactive)
COc1ccc(/C(=N\O)c2cc(OC)c(OC)c(OC)c2)c(OC)c1N	-23.8% (active)
O=C(O)c1cn(C2CC2)c2cc(N3CCN(C(=O)N/N=C/c4ccccc4)CC3)c(F)cc2c1=O	100% (inactive)
COc1ccc(Cn2c(Br)c3c(c2-c2cc(OC)c(OC)c(OC)c2)CCc2sc(NC(=O)c4ccc(OC)cc4)nc2-3)cc1	56.4% (inactive)
O=C1c2ccccc2-c2ccccc2C1(Cl)Cl	-39.6% (active)
CCCN(CCC)C(=O)[C@H](CC)[C@@H]1CC[C@@H](C)[C@@H]([C@H](C)[C@@H](O)[C@@H](C)C(=O)[C@H](CC)C2O[C@]3(C=C[C@@H](O)[C@]4(CC[C@@](C)([C@H]5CC[C@](O)(CC)[C@H](C)O5)O4)O3)[C@H](C)C[C@@H]2C)O1 (some centres undefined)	-47.7% (active)
C=C(C)[C@@H]1CC[C@]2(C)[C@H](CC=C3[C@@H]4CC(C)(C)CC[C@]4(C(N)=O)CC[C@]32C)[C@@]1(C)CCC#N	16% (inactive)
CC(C)=CC/C=C(/C)[C@H]1CC[C@]2(C)[C@@H]1CC[C@@H]1[C@@]3(C)CC/C(=N/O)C(C)(C)[C@@H]3CC[C@]12C	5.9% [100 µM] (active)
Cc1ccc(C2CC(c3ccc(Nc4ccnc5cc(Cl)ccc45)cc3)=NN2C=O)cc1 (centres undefined)	9.36% (active)
COc1ccc(CN2c3ccccc3Oc3ccccc32)cc1F	54.1% (inactive)
N=C1c2nc3n(c2C(=O)c2nc4n(c21)CCCCC4)CCCCC3	103% (inactive)
CCOc1ccc(C(=O)NCC(C)C)cc1	94.9% (inactive)
C1=Cc2ccccc2N(c2nnc(-c3ccccc3)o2)c2ccccc21	86.8% (inactive)
O=C1NN(C(=O)c2ccc(O)cc2)C(c2ccccc2)=N/C1=C\c1cn(-c2ccccc2)nc1-c1ccccc1	85.7% (inactive)
O=C(/C=C/c1cccs1)Nc1ncc(Cc2ccc(Cl)c(Cl)c2)s1	14% (inactive)
N#CC1=C(N)Oc2c(c(N)nn2-c2ccccc2)C1c1ccc(Cl)cc1 (centres undefined)	110% (inactive)
N#C/C(=C1C=C/C(=N/O)C(Cl)=C/1)c1ccc(Cl)cc1	61.1% (inactive)
[O-][n+]1c2ccccc2[n+]([O-])c2c3ccccc3[nH]c21	100% (inactive)
O=C1CC(c2cccc(F)c2)c2c(n[nH]c2-c2ccc(Cl)cc2)N1 (centres undefined)	97.3% (inactive)
CS(=O)(=O)c1ccc(-c2[nH]c3ccc(F)cc3c2/C=N/O)cc1	101% (inactive)
COc1ccc2c(N)ncc(C#Cc3cc(C(=O)Nc4ccc(CN5CCN(C)CC5)c(C(F)(F)F)c4)cnc3C)c2c1	43.9% (inactive)
Clc1ccc(CNc2ccc3nc(CCC4CCCCC4)[nH]c3c2)cc1	24.8% (inactive)
COC(=O)c1nc(-c2ccccc2)oc1S(=O)(=O)Cc1ccccc1	16.8% (inactive)
COc1ccc(C(=O)N/N=C/c2cc(C(F)(F)F)ccc2Cl)cc1	100% (inactive)
